Screening results deposited in PubChem by National Center for Advancing Translational Sciences (NCATS).
D2 antag – antagonists of human D2 dopamine receptor; P14416; HEK293 TREx D2 cells, calcium flux, dopamine EC80; inhibition, % at 10 µM; 340,000 compounds, 2% hits; AID 485344; in the data active = inhibition above about 30%; inactive = below that, where a call was filed; also: 0% is about no effect
Target sequence (P14416 whole entry, looked up): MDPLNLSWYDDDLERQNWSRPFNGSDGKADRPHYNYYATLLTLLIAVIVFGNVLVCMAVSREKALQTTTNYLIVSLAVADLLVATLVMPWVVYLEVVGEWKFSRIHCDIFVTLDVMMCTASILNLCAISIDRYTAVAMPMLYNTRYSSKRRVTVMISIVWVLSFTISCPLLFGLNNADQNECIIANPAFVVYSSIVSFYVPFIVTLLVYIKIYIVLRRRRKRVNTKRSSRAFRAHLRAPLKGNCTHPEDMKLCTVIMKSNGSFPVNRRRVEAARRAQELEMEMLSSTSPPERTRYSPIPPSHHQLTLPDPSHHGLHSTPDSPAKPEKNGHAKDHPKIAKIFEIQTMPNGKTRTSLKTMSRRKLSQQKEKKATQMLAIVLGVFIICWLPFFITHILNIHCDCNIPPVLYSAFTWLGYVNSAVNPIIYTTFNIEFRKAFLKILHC
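Read-out: kinetic calcium fluorescence (1 cycle/s) in inducible HEK293 T-REx D2 cells after an EC80 dopamine addition that followed 180 s compound preincubation. Loss of the dopamine response indicates antagonism.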
D2 PAM-1 – positively modulates the human D2 dopamine receptor allosterically | P14416 | HEK293 T-REx D2, calcium flux, EC20 dopamine potentiation | potentiation, % at 10 µM | 340,000 compounds, 0.34% hits;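 active = potentiation over 3 SD above the plate norm, cut at about 30% in these data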; also: 0% is about no effect
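Tetracycline-induced HEK293 T-REx cells force-coupled to calcium signalling expressed D2; compounds were pin-added after a 10 s baseline, read kinetically 180 s, then an EC20 dopamine challenge followed with a further 180 s calcium read.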
D2 PAM-2 – human D2 receptor positive allosteric modulation; P14416; DiscoveRx D2 beta-arrestin cells, luminescence, 90 min; 100% = 57 uM dopamine signal; potentiation, % (test concentration not listed); 360,000 compounds, 0.23% hits; AID 624464; in the data active = potentiation above about 50%; inconclusive = mostly about 30% to 49%
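PathHunter beta-arrestin assay in DiscoveRx D2 cells. Compounds were added with an EC20 of dopamine (50 nM final) for 90 min at 37 deg C. Luminescence was read 1 h after detection reagent, with 57 uM dopamine as the EC100 control.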
D2 ag-1 – human D2 receptor agonism in beta-arrestin assay | DiscoveRx PathHunter D2 beta-arrestin, luminescence, 90 min; 100% = 57 uM dopamine signal | activation, % (no concentration beside the values) | 360,000 compounds, 0.084% hits | AID 624465; in the data active = activation above about 40%; inconclusive = between about 15% and that limit
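DiscoveRx PathHunter D2 beta-arrestin cells (2,100/well) attached overnight, then compound-stimulated 90 min at 37 C in HBSS/10 mM HEPES/0.1% Tween-20 buffer; beta-galactosidase complementation read by luminescence after 1 h at ambient temperature. Dopamine 57 uM final (EC100) as control.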
D2 ag-2 – activates the human D2 dopamine receptor; AID 485358; 340,000 compounds, 0.53% hits; HEK293 T-REx D2 cells, calcium flux agonist mode; activation, % at 2 µM; P14416;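 active = activation over 3 SD above normal in the single-dose calcium agonist read, cut at about 30% in these data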; also: 0% is about no effect
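Tetracycline-induced HEK293 Trex cells with D2 receptor force-coupled to calcium signaling, plated overnight at 30 C and loaded with no-wash calcium dye. Calcium flux read kinetically for 180 s after compound addition; responses flag agonists.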
Starred values were filed as active, the others as inactive; ? = inconclusive; . = no result shown; ! = repeats disagree. Sampled rows, rich in hits. Any-hit rate of the full collection: about 2.4%.

SMILES	D2 antag	D2 PAM-1	D2 PAM-2	D2 ag-1	D2 ag-2
C#CC1(O)CCC2C3CCC4=C/C(=N/OCC(=O)NCC(=O)NC(C(=O)O)C(C)C)CC[C@]4(C)C3CC[C@@]21C (some centres not stated)	60*	-9	-5	1	1
CCN(CC)c1ccc(/C=C/[N+](=O)[O-])cc1	1	-7	4	-4	57*
CCCc1ccc(OCC(=O)Nc2ccc(Cl)cc2C(=O)c2ccccc2)cc1	.	0	.	.	-1
N#Cc1ccccc1NC(=O)c1cccn(Cc2ccccc2)c1=O	.	17	.	.	1
CC1CCN(C(=O)COC(=O)c2cn(C)c3ccccc23)CC1	3	-18	-4	-1	0
C=CCn1c(O)c(C(CC)=NC2CC2)c(=O)[nH]c1=O	39*	-12	11	0	0
CCCN1CCC[C@@H]2Cc3nc(N)ncc3C[C@H]21	.	.	117*	126*	.
COCc1ccc(CN2CCCC(C(=O)c3sccc3C)C2)o1 (configuration not stated)	38*	-25	-19	-1	1
CN1CCc2cccc(Cl)c2CC1	53*	-18	-32	-1	1
CN1CCN(c2ccc([N+](=O)[O-])c(N)c2)CC1	-1	-10	-19	-5	0
Cc1ccccc1Cn1cccc(C(=O)Nc2nc3ccccc3s2)c1=O	.	.	.	.	1
COc1cccc(C2SCC(=O)Nc3c2c(C)nn3-c2ccc(C)c(Cl)c2)c1OC (configuration not stated)	.	0	.	.	.
COc1ccc2c(c1)C1OCCNC1CC2 (configuration not stated)	.	.	-11	1	.
C[n+]1c(-c2ccccc2)c2cc(N)ccc2c2ccc(N)cc21	-11	-6	25	7	5
Cc1cccc(CNCCc2c[nH]c3ccccc23)c1	47*	-19	-8	0	1
O=C1c2ccccc2C(=O)N1Cc1nc2ccccc2c(=O)n1-c1ccccn1	31*	5	2	2	1
OC(CCNCCc1c[nH]c2ccccc12)C(F)(F)Cl (configuration not stated)	53*	-43	3	-4	14
OC(CNCCc1c[nH]c2ccccc12)C(F)(F)F (configuration not stated)	12	-4	3	5	0
O=C(COc1ccccc1Cl)N1CCN(CCc2ccccn2)CC1	.	-3	.	.	-2
CN1CCN(c2ccc([N+](=O)[O-])cc2Cl)CC1	10	-7	-16	-3	1
CC/C(=N\Nc1cccc2ccccc12)c1c(O)[nH]c(=O)[nH]c1=O	-6	8	55*	?	1
COc1ccc(F)cc1C(=O)C1CCCN(Cc2cnc(C)s2)C1 (configuration not stated)	17	-18	-5	-2	1
C/C=C(\C)C(=O)OC1C(C)=C2C(C1OC(=O)CCCCC)C(C)(OC(C)=O)CC(OC(=O)CCC)C1(O)C2OC(=O)C1(C)O (configuration not stated)	36*	-12	.	.	66*
Clc1ccccc1CN1CCN(c2ccccc2Cl)CC1	-25	-25	-19	3	15
CN1C(=O)CN=C(c2ccc(Cl)cc2)c2cc(Cl)ccc21	34*	7	0	-2	-1
SMILES	D2 antag	D2 PAM-1	D2 PAM-2	D2 ag-1	D2 ag-2
Fc1cccc(-c2ccc3c(c2)CN(c2cccc(Cl)c2)Cc2cnnn2-3)c1	.	.	-7	-5	.
CC(=O)NC1CC2CCC(C1)N2 (configuration not stated)	12	36*	-13	0	0
COc1ccc(OCC(=O)N2CCN(Cc3cccc(OC)c3OC)CC2)cc1	.	-3	.	.	.
Cc1ccc(C2SCC(=O)Nc3c2c(=O)[nH]n3C2CCOC(C)(C)C2)cc1 (configuration not stated)	37*	3	-21	-3	-1
CC(C)(C)C(=O)OC[N+](C)(C)CCOC(=O)C(O)(c1ccccc1)C1CCCC1 (configuration not stated)	19	-8	-15	11	0
O=c1[nH]c2ccccc2n1C1CCN(C(c2ccnc3ccccc23)c2nnnn2-c2ccc3c(c2)OCCO3)CC1 (configuration not stated)	.	.	50*	?	.
Cc1ccc2c(c1)C1CN(C)CCC1N2C(=O)/C(C#N)=C/c1ccc2c(c1)OCO2 (configuration not stated)	48*	-9	-6	-2	0
COc1cc2c(cc1O)[C@@H]1Cc3ccc(OC)c(O)c3CN1CC2	75*	-12	-5	9	-1
CCC1(c2ccccc2)C(=O)N(C)C(=O)N(C)C1=O	34*	-15	-6	2	1
O=c1[nH]c2ccccc2n1C1CCN(C(CCc2ccccc2)c2nnnn2Cc2ccccc2)CC1 (configuration not stated)	.	.	52*	13	.
Fc1cccc(CNCCc2c[nH]c3ccccc23)c1	3	-17	-59	-1	13
CCC(C(=O)Nc1ccccc1F)N1C(=O)CN=C(c2ccccc2)c2ccccc21 (configuration not stated)	.	10	.	.	1
CN1CCN(c2oc(-c3ccc(COc4ccccc4)o3)nc2C#N)CC1	.	10	.	.	0
CN1CCN(c2c[nH]c(=O)[nH]c2=O)CC1	36*	13	8	-1	1
COc1ccccc1OCC#CCN1CCCCCC1	.	.	-10	0	.
O=C(Nc1ccc2c(c1)OCO2)c1cccn(Cc2cccc(F)c2)c1=O	.	-3	.	.	1
CCN1CCN(c2ccc(NC(C)=O)cc2Cl)CC1	42*	9	-5	-4	0
COc1ccc(C[C@@H]2c3cc(O)c(OC)cc3CCN2C)cc1O	52*	-18	-26	-1	0
C1=C(c2c[nH]c3ccccc23)CCNC1	42*	-16	.	.	2
COc1ccc(/C=C/c2nc3ccccc3c(=O)n2-c2ccc(C)cc2)cc1O	.	.	.	.	0
COc1cccc(-n2c(/C=C/c3cccc(C)c3)nc3ccccc3c2=O)c1	.	-3	.	.	1
Cc1ccc(NC(=O)Cn2cc(C(=O)c3ccccc3)c3ccccc32)cc1	.	7	.	.	0
Fc1ccc(C(OCCN2CCCC2)c2ccc(F)cc2)cc1	13	-23	-41	-5	1
Cc1cc(C)cc(NC(=O)CN2C(=O)CN=C(c3ccccc3)c3cc(Cl)ccc32)c1	.	-9	.	.	0
Fc1ccccc1CCNCc1cccc2ccccc12	31*	-33	-35	-4	0
O=C(c1ccco1)c1cn(Cc2ccc(Cl)cc2)c2ccccc12	31*	-12	-1	-3	-1
